“And” between values parts separate entries of the source, which are not always exact repeats. Identical values can stand only once. Compounds without any hit were thinned out: in the full panel of roughly 83,000, 20% have a hit.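 48-hour exposure, single concentration, 96-well plates; percent growth endpoint where 0 means no net growth. Active: below 10.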 The source made the active and inactive calls.

The assay relates to MDA-MB-468 breast. Briefly: NCI-60 one-dose screen, 48 h (100 = growth as untreated, 0 = no growth, -100 = all killed). To be noted: 10 µM unless noted.
Turning to `C[n+]1c(/C=C/c2c(O)ccc3ccccc23)ccc2ccccc21`, the growth is -16.1% (active).
Regarding `C#CCOc1cccc(-c2ncnc3cc(NC(=O)CCl)ccc23)c1`, the growth is -57.3% (active).
`Cc1ccc(Nc2cc(Cl)c([N+](=O)[O-])cc2[N+](=O)[O-])cc1`: the growth is -65.8% (active).
With `O=C(CC(=O)Nc1cccc(C(=O)O)c1)Nc1cccc(C(=O)O)c1`, the growth is 108% (inactive).
With `CC(C)(C)c1ccc(O)c(Br)c1`, the growth is 70.2% (inactive).
For `CSc1nc(-c2cccs2)c2c(N)[nH]nc2n1`, the growth is 117% (inactive).
For `O=c1c2cc(F)ccc2oc2c(NCCNCCO)nc3ccccc3c12`, the growth is -14.5% (active).
With `O=C1NC(=O)c2c1c1c3ccccc3ccc1c1[nH]c3ccc(Br)cc3c21`, the growth is -12.5% (active).
For the compound `COc1ccc(Cn2cc3c(c2-c2cc(OC)c(OC)c(OC)c2)CCCc2cnoc2-3)cc1`, the growth is 48.6% (inactive).
Consider `Oc1cc(O)c2c(c1)O[C@H](c1ccc(O)c(O)c1)[C@@H](O)C2`, for which the growth is 115% (inactive).
The figure for `Clc1cccc(Cl)c1Nc1ccc2nnc(-c3ccncc3)n2n1` is 104% (inactive); for `COc1ccc(/C=C2\CCCC3=C2N=C2SC(C)=NN2C3c2ccc(OC)c(OC)c2)cc1OC` (stereo not given) it is 12.1% (inactive).
The figure for `Cc1cc(C)c2nc3nc(C)cc(C)c3c(N)c2c1` is 48.4% (inactive); for `COc1cc(NCCCCCCCNC(C)C)c2nccc(C)c2c1` it is 9.01% (active) and 13.7% (inactive).
The result for `COc1ccc(C(=O)c2cc(C(=O)/C=C/c3c(Cl)cccc3Cl)c3cc(C)ccn23)cc1` reads 96.1% (inactive); that for `CN(C)c1ncc(C#Cc2c(F)cccc2F)c2ccccc12`, -7.26% (active); that for `COC12C=C/C(=C(/C(=O)OCc3ccncn3)C(=O)CCCCCCCCC3(OC)C=C/C(=C(/C(=O)OCc4ccncn4)C(=O)CCCCCCCC1)O3)O2`, -45.5% (active).
With `O=C(NNC(=S)Nc1ccccc1)c1ccccn1`, the growth is 51.2% (inactive).
Regarding `O=C1OC(c2ccccc2)=N/C1=C\c1ccc([N+](=O)[O-])cc1`, the growth is 94.6% (inactive).
On to `CC(=O)OCC(=O)O[C@@H]1C[C@]2(C(C)C)O[C@@]1(C)[C@@H]1CC[C@@H](C)[C@H]1[C@@H]2OC(=O)/C=C/c1ccccc1`, for which the growth was 83.7% (inactive).
The result for `O=C(O)c1cn(C2CC2)c2cc(N3CCN(C(=O)Nc4nc(-c5ccc(Cl)cc5)cs4)CC3)c(F)cc2c1=O` reads 9.76% (active); that for `CCCCN(CCCC)CC(CN(CC)CC)OC(=O)Nc1ccccc1` (stereo not given), 90% (inactive); that for `Cn1cc(-c2noc(-c3cn(C)c4ncc(F)cc34)n2)c2cc(Br)ccc21`, 61.3% (inactive).
In the case of `CC(=O)C1C(=O)C(=O)N(c2ccc(Cl)c(Cl)c2)C1=O` (stereo not given), the growth was 115% (inactive).
In the case of `COC(=O)c1ccccc1Cl`, the growth was 109% (inactive).
For the compound `O=C1c2ccccc2-c2c1c1cccnc1c(=O)n2C[C@H](O)CO`, the growth is 88.4% (inactive).
As to `O=C1CCC2=C3C4CCCCC4C(=O)C4CCCC(OC2C1)C34` (stereo not given), the growth is 33.3% (inactive).
As to `CCCCn1c(-c2ccc(O)cc2)cn2c3c(=O)[nH]c(=O)n(C)c3nc12`, the growth is 43.4% (inactive).
The result for `Cc1nn(-c2ccc(Cl)cc2)c2nc3c(nc12)c(=O)oc1ccccc13` reads 125% (inactive); that for `CC(C)(C)OC(=O)Nc1ccc2c(c1)C(NC(=O)Nc1cccc(C#N)c1)CC(C)(C)O2` (stereo not given), -5.73% (active).
Take `COCCOC1=C(Cl)C(=O)c2ccccc2C1=O`: the growth was -5.01% (active).
On to `COc1ccc(-c2nc(SC)nc(N3CCOCC3)c2C#N)cc1`, for which the growth is 101% (inactive).
As to `c1ccc(-c2cc(-c3cc(-c4ccccc4)on3)no2)cc1`, the growth is 84.9% (inactive).
`Cc1ccc([P+](Cc2ccc([N+](=O)[O-])cc2)(c2ccc(C)cc2)c2ccc(C)cc2)cc1`: the growth was -11.7% (active).
With `CCOC(=O)c1c(N)c(C#N)cn1Cc1ccc(Cl)cc1Cl`, the growth was 45.2% (inactive).
The figure for `NC(=O)C1CCCN(Cc2c[nH]c3ccccc23)C1` (stereo not given) is 97.7% (inactive); for `COc1ccccc1C(=O)Nc1cccc(-c2cc(=O)c3c(OC)c(OC)c(OC)cc3o2)c1` it is 39.2% (inactive); for `Cc1cc(Nc2ccc(F)cc2)nc(N2CCN(c3ccnc4cc(Cl)ccc34)CC2)n1` it is 17.6% (inactive).
For the compound `COc1cc2nc(Nc3cccc(NC(C)=O)c3)nc(N)c2cc1OC`, the growth was 88.8% (inactive).
The figure for `CN(c1ccc(Cl)cc1)S(=O)(=O)c1ccc(-c2cnc(C3CC3)o2)cc1` is 22.7% (inactive).
